Potency data for twelve compounds are collected here from PubChem BioAssay (NCATS).

Records with an inconclusive call do not appear. Entries that show only a call come without a potency. Calls of active or inactive are those of the source. Calls follow the shape of the dose curve; as a rule, active = well fitted curve in either direction with a large enough effect (not every such curve was filed as active); inconclusive = small, poorly fitted or top-dose-only effect, or another doubt; inactive = flat fitted curve, though single readings scatter.
Potency is read from the fitted curve at half-maximal effect.

For this assay, the target named is Mitogen-activated protein kinase 10 (Mus musculus) (UniProt Q61831). The assay can be described thus: JNK3 AlphaScreen Assay (AID 530).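 Also: kinase came from lysate of stimulated human HepG2 cells.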 The settings on record: JNK3 lysate, c-Jun phosphorylation; series mostly up to 57.1 µM. From the text: NIH Chemical Genomics Center [NCGC]
NIH Molecular Libraries Screening Centers Network [MLSCN]
The c-jun N-terminal kinase (JNK) family are serine/threonine protein kinases that phosphorylate c-jun, a component of the transcription factor […] (AP-1). JNK kinases are members of the mitogen-activated protein kinase family including the extracellular regulated kinases and p38 kinases. Three JNK genes (JNK 1, 2, and 3) have been identified in humans so far. JNK1 and JNK2 have a broad distribution and JNK3 is primarily found in neuronal tissues and cardiac myocytes.
JNK3 has been under consideration as a target for the treatment of neurodegenerative disorders. […] JNK pathway is also involved in pathological process in a mouse model of Parkinson's disease (Xia et al., 2001).
Given these potential tissue distributions and links to neuroprotection, JNK3 inhibitors should provide useful investigational tools to study the role of this kinase in several diseases including, arthritis, stroke, myocardial infarction, ischemic injury and Parkinson's disease.
A homogeneous AlphaScreen is developed to measure the activity of JNK3. AlphaScreen is a two bead-based proximity-dependent chemical energy transfer luminescent assay platform. The phosphorylation of a biotinylated c-jun substrate by JNK3 can be detected with an antibody raised against phosphorylated c-jun. This process brings streptavidin donor beads and Protein-A acceptor beads to within a proximity range of <200 nm, and subsequently lead a chemical luminescent reaction upon exciting donor beads with 680 nm laser excitation light. Inhibition of JNK3 activity by small molecules and subsequent decrease in the antibody binding to biotinylated c-jun could attenuate or abolish this chemical luminescent reaction.
Yang DD, Kuan CY, Whitmarsh AJ, Rincon M, Zheng TS, Davis RJ, Rakic P and Flavell RA (1997) Absence of excitotoxicity-induced apoptosis in the hippocampus of mice lacking the Jnk3 gene. Nature 389:865-870. [PMID: 9349820]
Herdegen T, Claret FX, Kallunki T, Martin-Villalba A, Winter C, Hunter T, and Karin M (1998) Lasting N-terminal phosphorylation of c-Jun and activation of c-Jun N-terminal kinases after neuronal injury. J.Neurosci. 18:5124-5135. [PMID: 9651196]
Xia XG, Harding T, Weller M, Bieneman A, Uney JB and Schulz JB (2001) Gene transfer of the JNK interacting protein-1 protects dopaminergic neurons in the MPTP model of Parkinson's disease. Proc.Natl.Acad.Sci.U.S.A. 98:10433-10438.
NCGC Assay Protocol Summary:
GST-cJun (1-79) (Stratagene, La Jolla CA, #205145) was biotnylated by PerkinElmer (PerkinElmer-BioSignalInc. Montreal, Canada) and was detectable by the streptavidin Donor beads. Anti-(phospho)cJun (Ser73) antibody was from UpState (Charlottesvilles, VA, #06-659). JNK3-containing lysates were generated from HepG2 cells and pre-activated by interleukin1-beta and tumor necrosis factor alpha. All reagents were stored at -20 C before using. Phosphorylated biotinylated-GST-cJun was recognized by Anti-(phospho)cJun (Ser73) antibody and this process brings acceptor and donor beads together. Therefore JNK3 phosphorylation of cJun can be measured by Alpha reading by EnVision (PerkinElmer, Boston, MA).
The composition of kinase buffer was (in mM) 20 tris- HCl (pH 7.6) 10 MgCl2, 1 DTT, and 0.1 Na3VO4 and 0.01% Tween-20. Beads were diluted in detection buffer containing (in mM) 20 tris-HCl (pH 7.7), 20 NaCl and 80 EDTA and 0.3% BSA. The assay was performed at room temperature. All compounds were screened as titrations from 0.6 nM to 46 uM final concentration. The assay was performed in 1536-well format (white solid bottom and untreated) as follows:
Sequence,Parameter,Value,Description
1,Reagent,3 uL,Biotin-GST-cJun, Anti-(phospho)cJun and pre-activated JNK3-containing lysates
2,Compound,23 nL,Final concentration was 0.6nM to 46uM
3,Time,15 minutes,Room Temperature
4,Reagent,1 uL,ATP final concentration 10uM
6,Reagent,0.5 uL,2ng/well bead mixture
[…]
(Alpha assays give light when donor and acceptor beads are brought close together.)
Take `Nc1nc2c(c(=O)[nH]1)N(C=O)[C@H](CNc1ccc(C(=O)N[C@@H](CCC(=O)O)C(=O)O)cc1)CN2`: the Potency result is “inactive”.

On to `O=C(O)C=Cc1ccc(Cn2ccnc2)cc1`, for which the Potency result was “inactive”. The same measure for `Cc1cc(O)c2c(c1)C(=O)c1cccc(O)c1C2=O`: “inactive”. Then `CN(C)CC[C@H](c1ccc(Cl)cc1)c1ccccn1`, with “inactive”; and `CC(C)[C@H](CO)Nc1nc(Nc2cccc(Cl)c2)c2ncn(C(C)C)c2n1`, with “inactive”.

As to `CN(N=O)C(=O)N[C@H]1C(O)OC(CO)[C@@H](O)[C@H]1O` (some centres not stated), the Potency entry was “inactive”. The same measure for `O=c1c(O)c(-c2ccc(O)c(O)c2)oc2cc(O)ccc12`: 12.6 µM (active); for `CCN1CCN(C(=O)N[C@H](C(=O)N[C@@H]2C(=O)N3C(C(=O)O)=C(CSc4nnnn4C)CS[C@@H]23)c2ccc(O)cc2)C(=O)C1=O`: “inactive”; for `CCOC(=O)C1=C(C)NC(=S)NC1c1cccc(O)c1` (configuration not stated): “inactive”.

On to `COc1ccc2c(c1OC)C(=O)OC2[C@H]1c2c(cc3c(c2OC)OCO3)CCN1C` (some centres not stated), for which the Potency entry is “inactive”. Turning to `c1coc(CNc2ncnc3nc[nH]c23)c1`, the Potency entry was “inactive”. On to `COc1ccc([C@@H]2CNC(=O)C2)cc1OC1CCCC1`, for which the Potency entry was “inactive”.
